Results on one compound are retold here after PubChem BioAssay AID651827 (Vanderbilt Specialized Chemistry Center, 2012).

The assay in a line: PubChem AID 651827. The note with it: Ricerca radioligand binding panel, percent inhibition, at 10 µM, stronger effect = higher value.

In general, inhibition refers to the change of the read-out against control, counted positive when it falls. For `CS(=O)(=O)N(CC(=O)NCC1CC1)c1cc(C(F)(F)F)ccc1Cl`, the inhibition is -9%. Besides, the inhibition (Adenosine A2A binding) is -8%. Besides, the inhibition (Adenosine A3 binding) amounted to 1%. Further, the inhibition (EGF receptor binding) came out at 14%. For the same compound, for the setting “IL-1 receptor binding”, the inhibition was determined as 15%. Further, where the note is “L-type Ca benzothiazepine site”, the inhibition is 48%. Also, the inhibition (L-type Ca dihydropyridine site) came to 36%. Further, the inhibition (Melatonin MT1 binding) was 16%. For the same compound, the inhibition (PAF receptor binding) is 15%. Also, the inhibition (Purinergic P2Y binding) amounted to 20%. Further, where the note is “Serotonin transporter binding”, the inhibition came to 15%. For the same compound, the inhibition (Thyroid hormone binding) amounted to 16%. Also, the inhibition (hERG binding) is -2%.
